# Results filed as inconclusive are left out. A number with no mark means an inactive call. Active and inactive are the calls of the source. Calls come from the whole dose curve; as a rule, active = well fitted cell-killing curve with a large enough effect; inconclusive = small, poorly fitted or top-dose-only effect, or effect the other way; inactive = no such curve, though single readings can be large or run the other way.
# Assay: Viability qHTS for spleen associated tyrosine kinase inhibitor (SYKi) drug resistant MV4-11 cells (AID 1963824); note: nearly all actives have a fitted effect of over 35% in size
# Details: SYKi-resistant MV4-11 viability, CellTiter-Glo, 72 h; series mostly up to 45 µM; viability, % of control: at the top concentration
# Procedure, shortened: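 SYK-inhibitor-resistant MV4-11 AML cells were seeded at 500 per well onto compound and cultured 72 hours (37 °C, 5% CO2). CellTiter-Glo was then added, and after 10 min at room temperature, luminescence gave viability.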
# Potency is the fitted concentration of half-maximal effect.
SMILES,"viability, % of control",Potency
CC1(C)CC[C@]2(C(=O)O[C@@H]3O[C@H](CO[C@@H]4O[C@H](CO)[C@@H](O)[C@H](O)[C@H]4O)[C@@H](O)[C@H](O[C@@H]4O[C@H](CO)[C@@H](O)[C@H](O)[C@H]4O)[C@H]3O)[C@H](O)C[C@]3(C)C(=CCC4[C@@]5(C)CC[C@H](O[C@@H]6OC[C@@H](O)[C@H](O)[C@H]6O)[C@@](C)(C(=O)O)C5CC[C@]43C)[C@@H]2C1 (stereo partly specified),65.4% [at 9.25 µM],–
Nc1nc2c(nc(Sc3ccc(Cl)cc3)n2[C@@H]2O[C@@H]3COP(=O)(O)O[C@H]3[C@H]2O)c(=O)[nH]1,114%,–
COC1CC(O[C@H]2CC[C@]3(C)C4CC[C@]5(C)C(C6=CC(=O)OC6)=CCC56OC46CC[C@@H]3C2)OC(C)C1O[C@@H]1O[C@H](CO[C@@H]2O[C@H](CO)[C@@H](O)[C@H](O)[C@H]2O)[C@@H](O)[C@H](O)[C@H]1O (stereo partly specified),–,1380 nM (active)
COc1ccc(CN2CCN(CCCSc3cc(C(C)(C)C)c(O)c(C(C)(C)C)c3)CC2)c(OC)c1OC,–,3480 nM (active)
CC1(C)CC[C@]2(C(=O)O[C@@H]3O[C@H](CO)[C@@H](O)[C@H](O)[C@H]3O)CC[C@]3(C)C(=CCC4[C@@]5(C)C[C@@H](O)[C@H](O)[C@@](C)(CO)C5[C@H](O)C[C@]43C)C2[C@@H]1O (stereo partly specified),87.2% [at 17.3 µM],–
CC(=O)OC1C(=O)C2(C)C(O)CC3OCC3(OC(C)=O)C2C(OC(=O)c2ccccc2)C2(O)CC(OC(=O)C(O)C(NC(=O)c3ccccc3)c3ccccc3)C(C)=C1C2(C)C (stereo unspecified),–,7.3 nM (active)
